Test results as given in PubChem BioAssay (Tox21).
Records with an inconclusive call do not appear. Active and inactive are the calls of the source. Calls follow the shape of the dose curve; as a rule, active = well fitted curve in the direction sought with a large enough effect in the repeat runs; inconclusive = weak or mixed curves; inactive = no such curve, though single readings can be large; an effect the other way counts as inactive or inconclusive.

Tests used:
[1] = A CellTox Green Cytotoxicity Assay to monitor cytotoxicity in HepG2 cells - 16 hour (AID 1224876); also: nearly all actives have a fitted effect of over 45% in size
How it was run: (§1)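 Continuous culture of HepG2 cells with a membrane-impermeant DNA dye; rising fluorescence marks dead cells. Compound exposure lasted up to 40 h at 37 C, with reads every 8 h from 0 h.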

[2] = qHTS RealTime-Glo MT Cell Viability Assay in HepG2 cells - 32 hour (AID 1224877); also: nearly all actives have a fitted effect of over 55% in size
How it was run: (§2)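 Luminescence read-out: viable HepG2 cells reduce a prosubstrate to a NanoLuc substrate, giving a signal proportional to live cell number. Reads taken at 0, 8, 16, 24, 32 and 40 h of compound exposure at 37 C.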

[3] = A CellTox Green Cytotoxicity Assay to monitor cytotoxicity in HepG2 cells - 40 hour (AID 1224879); also: nearly all actives have a fitted effect of over 40% in size
How it was run: as §1

[4] = qHTS RealTime-Glo MT Cell Viability Assay in HEK293 cells - 0 hour (AID 1224880); also: top concentration of the series differs between compounds; nearly all actives have a fitted effect of over 45% in size
How it was run: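 qHTS format; HEK293 cells with NanoLuc/prosubstrate reagent, 37 C/5% CO2 for 5 h pre-dosing; compounds 23 nL in DMSO; luminescence at each time point reflects viable cells.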

[5] = A CellTox Green Cytotoxicity Assay to monitor cytotoxicity in HEK293 cells - 32 hour (AID 1224881); also: nearly all actives have a fitted effect of over 40% in size
How it was run: (§3)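 Each value comes from one timepoint of a single continuous run in which HEK293 cells with CellTox Green were exposed to compound for up to 40 h at 37 C, dye fluorescence rising with cell death.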

[6] = A CellTox Green Cytotoxicity Assay to monitor cytotoxicity in HepG2 cells - 0 hour (AID 1224882); also: nearly all actives have a fitted effect of over 35% in size
How it was run: as §1

[7] = A CellTox Green Cytotoxicity Assay to monitor cytotoxicity in HepG2 cells - 32 hour (AID 1224883); also: nearly all actives have a fitted effect of over 50% in size
How it was run: as §1

[8] = A CellTox Green Cytotoxicity Assay to monitor cytotoxicity in HEK293 cells - 8 hour (AID 1224884); also: nearly all actives have a fitted effect of over 35% in size
How it was run: as §3

[9] = qHTS RealTime-Glo MT Cell Viability Assay in HepG2 cells - 16 hour (AID 1224885); also: nearly all actives have a fitted effect of over 50% in size
How it was run: as §2

[10] = A CellTox Green Cytotoxicity Assay to monitor cytotoxicity in HepG2 cells - 24 hour (AID 1224878); also: nearly all actives have a fitted effect of over 45% in size
How it was run: as §1
% is scaled to controls: 0 for no effect and ±100 for the full control effect.

Cc1cccc(Cl)c1
inactive: Potency [1] | outcome [2] | Potency [3] | Potency [4] | Potency [5] | Potency [6] | Potency [7] | Potency [8] | outcome [9]

CN(C)CCCCl
inactive: Potency [1] | outcome [2] | Potency [3] | Potency [4] | Potency [5] | Potency [6] | Potency [7] | Potency [8] | outcome [9]

O=C1c2ccccc2C(=O)c2cc(Cl)ccc21
inactive: cytotoxicity increase [1] -1.12% [at 6.97 µM] | activity change, negative = cytotoxic [2] -5.12% [at 6.97 µM] | cytotoxicity [10] 0.241% [at 6.97 µM] | cytotoxicity increase [3] 1.15% [at 6.97 µM] | activity change, negative = cytotoxicity [4] 3.49% [at 6.97 µM] | cytotoxicity increase [7] 0.512% [at 6.97 µM] | cytotoxicity increase [8] -6.44% [at 6.97 µM] | activity change, negative = cytotoxic [9] 1.7% [at 6.97 µM]

CCCCCCCCCCOC(C)=O
inactive: Potency [1] | outcome [2] | Potency [10] | Potency [3] | Potency [5] | Potency [6] | Potency [8]

CC(Oc1cc(Cl)ccc1Cl)C(=O)O (configuration not stated)
inactive: Potency [1] | outcome [2] | Potency [3] | Potency [4] | Potency [5] | Potency [6] | Potency [7] | Potency [8] | outcome [9]

O=C[O][Al]([O]C=O)[O]C=O
inactive: Potency [1] | outcome [2] | Potency [10] | Potency [3] | Potency [6] | Potency [7]

CN(C)C(C)(C)CO
inactive: Potency [1] | outcome [2] | Potency [10] | Potency [3] | Potency [4] | Potency [6] | Potency [8] | outcome [9]

O=Cc1ccccc1Cl
inactive: Potency [1] | outcome [2] | Potency [10] | Potency [3] | Potency [4] | Potency [7]

COC(=O)CCCCC(=O)O
inactive: Potency [1] | outcome [2] | Potency [10] | Potency [4] | Potency [5] | Potency [6] | Potency [8]

O/N=C/C=N/O
inactive: Potency [1] | outcome [2] | Potency [10] | Potency [3] | Potency [4] | Potency [7] | Potency [8] | outcome [9]

O=C(O)[C@H](O)c1ccccc1
inactive: Potency [1] | outcome [2] | Potency [3] | Potency [4] | Potency [5] | Potency [6] | Potency [7] | Potency [8] | outcome [9]

CC(C)Nc1ccccc1
inactive: Potency [1] | outcome [2] | Potency [10] | Potency [3] | Potency [4] | Potency [8] | outcome [9]

C=CC(=O)CCCCC
inactive: Potency [1] | outcome [2] | Potency [10] | Potency [3] | Potency [4] | Potency [6] | Potency [8] | outcome [9]

CCCCCC(C)O (configuration not stated)
inactive: Potency [1] | outcome [2] | Potency [3] | Potency [4] | Potency [5] | Potency [6] | Potency [7] | Potency [8] | outcome [9]

CC(C)[C@H]1CC[C@H](C)C[C@@H]1O
inactive: Potency [1] | outcome [2] | Potency [3] | Potency [4] | Potency [5] | Potency [6] | Potency [7] | Potency [8]

O=C1CCCCO1
inactive: Potency [1] | outcome [2] | Potency [10] | Potency [3] | Potency [4] | Potency [6] | Potency [8] | outcome [9]

CCCC(CC)c1ccccc1 (configuration not stated)
inactive: Potency [1] | outcome [2] | Potency [10] | Potency [3] | Potency [4] | Potency [7] | Potency [8] | outcome [9]

CC(C)NCC(O)c1ccc2ccccc2c1 (configuration not stated)
inactive: Potency [1] | outcome [2] | Potency [10] | Potency [3] | Potency [4] | Potency [6] | Potency [8] | outcome [9]

C=CCCCCCCCC
inactive: Potency [1] | outcome [2] | Potency [10] | Potency [3] | Potency [5] | Potency [6] | Potency [7] | Potency [8] | outcome [9]

COc1ccc2c(c1)c1c3n2CCN(C)C3=NCC1
inactive: Potency [1] | outcome [2] | Potency [10] | Potency [3] | Potency [4] | Potency [8] | outcome [9]

C=C(C)[C@@H]1CC=C(C)C(=O)C1
inactive: Potency [1] | outcome [2] | Potency [3] | Potency [4] | Potency [5] | Potency [6] | Potency [7] | Potency [8] | outcome [9]

CCCCCCCCCCCCCBr
inactive: Potency [1] | outcome [2] | Potency [10] | Potency [3] | Potency [5] | Potency [6] | Potency [7] | Potency [8] | outcome [9]

CC1CC(=O)CC(C)(C)C1 (configuration not stated)
inactive: Potency [1] | outcome [2] | Potency [3] | Potency [4] | Potency [5] | Potency [6] | Potency [7] | Potency [8] | outcome [9]

O=NN(CCCl)C(=O)NC1CCCCC1
inactive: Potency [1] | outcome [2] | Potency [3] | Potency [4] | Potency [5] | Potency [6] | Potency [7] | Potency [8]

N#Cc1ccccc1O
inactive: Potency [1] | outcome [2] | Potency [3] | Potency [4] | Potency [5] | Potency [6] | Potency [7] | Potency [8] | outcome [9]

[O]=[Mo](=[O])=[O]
inactive: cytotoxicity increase [1] -8.07% [at 15.8 µM] | activity change, negative = cytotoxic [2] 0.396% [at 15.8 µM] | cytotoxicity [10] -10.8% [at 15.8 µM] | cytotoxicity increase [3] -15% [at 15.8 µM] | cytotoxicity [6] -4.74% [at 15.8 µM] | cytotoxicity increase [7] -13.6% [at 15.8 µM] | cytotoxicity increase [8] -27.3% [at 15.8 µM] | activity change, negative = cytotoxic [9] 6.22% [at 15.8 µM]

N#CCC(=O)NN
inactive: Potency [1] | outcome [2] | Potency [10] | Potency [3] | Potency [4] | Potency [6] | Potency [8] | outcome [9]

CC(C)OC(=O)OCOP(=O)(CO[C@H](C)Cn1cnc2c(N)ncnc21)OCOC(=O)OC(C)C
inactive: Potency [1] | outcome [2] | Potency [3] | Potency [4] | Potency [5] | Potency [6] | Potency [7] | Potency [8] | outcome [9]
